In the supplement of paper PMC12350171:
Counter-ions that a name gives are not always drawn. Values without a mark were called inactive.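 The calls were made as follows: active = AUC significantly below DMSO controls by Student t-fit with adjusted P under 0.01; inactive = not significantly reduced.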

What follows are compounds tested on Haemophilus parainfluenzae (assay: growth AUC normalised to DMSO control (fraction of control); higher = less growth inhibition, active = hit call of the paper). Conditions: 20 µM.
Method in brief: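 Three biological replicates were carried out, with OD578 read hourly for 24 h. Before inoculation at a starting OD578 of 0.01, pathogens were passaged anaerobically twice; plates were pre-reduced mGAM containing 20 μM compound and 1% DMSO, sealed with breathable membranes, and the Haemophilus parainfluenzae medium carried added hemin and NAD. Area under each growth curve was calculated by the trapezoidal rule up to the exponential-to-stationary transition and normalised to DMSO controls on the same plate.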

| Structure (SMILES) | growth AUC normalised to DMSO control |
| --- | --- |
| CN1CCCN=C1/C=C/c1cccs1 [Pyrantel tartrate] | 0.978 |
| C#C[C@]1(OC(C)=O)CC[C@H]2[C@@H]3CCC4=CC(=NO)CC[C@@H]4[C@H]3CC[C@@]21CC (mixture of isomers) [Norgestimate] | 0.908 |
| CC(=O)CCCCn1c(=O)c2c(ncn2C)n(C)c1=O [Pentoxifylline] | 1.01 |
| Nc1ccc(S(=O)(=O)Nc2nccs2)cc1 [Sulfathiazole] | 1.03 |
| CCN(CCCc1ccccc1)CCCc1ccccc1 [Alverine citrate salt] | 0.925 |
| Cc1cc(C)nc(NS(=O)(=O)c2ccc(N)cc2)n1 [Sulfamethazine sodium salt] | 0.999 |
| CCC(=O)O[C@]1(C(=O)CCl)[C@@H](C)C[C@H]2[C@@H]3CCC4=CC(=O)C=C[C@]4(C)[C@@]3(F)[C@@H](O)C[C@@]21C [Clobetasol propionate] | 1.47 |
| CCOC(=O)C1=C[C@]2(CC)CCCN3CCc4c(n1c1ccccc41)[C@@H]32 [Vinpocetine] | 0.845 |
| CCN(CC)CCNC(=O)c1cc(S(C)(=O)=O)ccc1OC [Tiapride hydrochloride] | 0.993 |
| CCN1CCN(C(=O)N[C@@H](C(=O)N[C@@H]2C(=O)N3[C@@H]2SC(C)(C)[C@@H]3C(=O)O)c2ccccc2)C(=O)C1=O [Piperacillin sodium salt] | 0.0495 (active) |
| COc1ccccc1OCCNCC(O)COc1cccc2[nH]c3ccccc3c12 (stereo unspecified) [Carvedilol] | 0.963 |
